Assay outcomes as filed in PubChem.
In the library only some 1.4% were active in any assay of this set; here they are far more common.
MbtI inh: MbtI salicylate synthase inhibition. purified MbtI enzyme, fluorescence intensity read-out. inhibition, % (concentration not given with the values). actives 0.89% (n = 100,000); in the data active means inhibition mostly above about 56%, no sharp cut-off; inactive means mostly below about 77%
Target sequence (P9WFX0 whole entry, looked up): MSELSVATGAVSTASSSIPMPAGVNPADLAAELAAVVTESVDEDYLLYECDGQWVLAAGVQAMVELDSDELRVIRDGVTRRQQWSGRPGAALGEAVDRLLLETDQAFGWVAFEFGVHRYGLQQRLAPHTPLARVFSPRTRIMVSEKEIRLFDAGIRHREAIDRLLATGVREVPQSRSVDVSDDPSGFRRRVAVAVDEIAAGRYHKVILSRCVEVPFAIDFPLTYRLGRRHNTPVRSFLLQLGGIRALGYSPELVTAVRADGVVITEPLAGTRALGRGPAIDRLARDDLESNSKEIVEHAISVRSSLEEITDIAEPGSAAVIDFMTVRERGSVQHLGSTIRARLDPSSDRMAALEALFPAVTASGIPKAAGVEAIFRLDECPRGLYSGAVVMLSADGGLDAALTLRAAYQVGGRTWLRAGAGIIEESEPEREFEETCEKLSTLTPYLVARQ
Mtb MenB inh: inhibitors of Mycobacterium tuberculosis MenB enzyme | MenB enzyme assay, absorbance read-out | inhibition, % (test concentration not listed) | actives 0.43% (n = 100,000) | AID 540299; in the data active means inhibition above about 21%, passing the limit was not always enough
Polio RdRp inh: poliovirus RNA polymerase inhibition. actives 0.66% (n = 150,000). P03300. % elongation, % (compound at 16.7 µg/mL). poliovirus polymerase elongation, fluorescence polarization; active compounds read low. AID 588519; in the data active means % elongation below about 90%
AID504770: E. coli YBA685 growth inhibition, screen for V. cholerae RctB inhibitors. z-score (no concentration beside the values). actives 0.27% (n = 130,000). E. coli YBA685 rctB-dependent plasmid, OD600 growth, 3 h; active compounds read low; in the data active means z-score below about -2, passing the limit was not always enough
Starred values were filed as active, the others as inactive; x = not tested or not shown; ! = a repeat was not active.

SMILES | MbtI inh | Mtb MenB inh | Polio RdRp inh | AID504770
Cc1nc(-c2cccnc2)[nH]c(=O)c1CC1CC1 | x | x | x | -3*
CC(=O)Nc1scc(C)c1-c1nc2ccccc2s1 | x | x | x | -0.85
COc1cc(OC)c(OC)cc1CN1CCN(c2cccc(C)c2C)CC1 | -1 | 4 | 96 | -0.3
CC(CNC(=O)c1nnc(-c2ccc3c(c2)OCO3)o1)c1ccccc1 (stereo unspecified) | -123 | 12 | 103 | -0.5
CCOCCCNc1n[nH]c(=S)s1 | 93 | -2 | 88* | -0.55
CCN(CC)P1(=S)c2c(C)nn(CCC#N)c2N=C(c2ccc(F)cc2)N1C (stereo unspecified) | 4 | 6 | 102 | -0.05
COc1ccc(CNC(=O)CCC2CCCC2)cc1OC | -37 | 11 | 101 | 0.2
CCCCNC(=O)CSc1nc(-c2ccc(OC)cc2)cc(C(F)(F)F)n1 | x | x | 105 | x
COc1ccc(-n2c(C(C)N3CCCCC3)n[nH]c2=S)cc1 (stereo unspecified) | -6 | 1 | 103 | -5.2*
CCCNC(=O)CCc1nc(-c2ccc(C(C)(C)C)cc2)no1 | 16 | 7 | 102 | 0.2
CC(=O)Nc1ccc(NC(=O)Cn2cnc3c(oc4ccccc43)c2=O)cc1 | 18 | -9 | 99 | -0.25
Cc1ccccc1NC(=O)c1c(NC(=O)C(C)Oc2cccc(Cl)c2)sc2c1CCCC2 (stereo unspecified) | x | x | 87* | x
O=c1c(Cl)c[nH]n(-c2ccccc2)c1=O | 8 | 8 | 100 | -0.8
CCOC(=O)C(C#N)=C1C2CC3CC(C2)CC1C3 | x | x | x | -0.15
CSC(=S)N(C=O)c1ccc(C)cc1 | -7 | -15 | 107 | -0.95
c1ccc(OCCSc2nc3ccccc3[nH]2)cc1 | -1 | -1 | 101 | 0.25
COc1ccc2c(c1)CCc1c(C(=O)N3C(C)CCCC3C)noc1-2 (stereo unspecified) | 11 | -28 | 103 | -3*
CC1CCC(NC(=O)C2CCCN2S(=O)(=O)c2ccc3c(c2)n(C)c(=O)c(=O)n3C)CC1 (stereo unspecified) | 3 | 4 | 102 | 0.1
O=c1oc2c(O)c(O)cc3c(=O)oc4c(O)c(O)cc1c4c23 | 26 | -5 | 83* | 0.1
O=c1[nH][nH]c(=S)n1CC1CCCO1 (stereo unspecified) | 83 | -17 | 95 | 0.05
COc1ccc(/C=N/n2cn[nH]c2=S)cc1 | 71* | -40 | 105 | 1.4
CNc1sc(C(=O)c2cccs2)c(N)c1-c1nc2ccccc2s1 | 97* | -43 | 110 | 1.6
CCOC(=O)N1CCN(C(=O)c2cc(-c3ccc(F)cc3)n[nH]2)CC1 | -13 | -4 | 102 | -0.6
CCOC(=O)N1CCN(Cn2c(=S)sc3ccccc32)CC1 | 89* | -37 | 107 | -0.55
CCOc1ccc(CN(C)Cc2nc(N)nc(Nc3ccc(C)cc3)n2)cc1 | 0 | -7 | 97 | 0.1
SMILES | MbtI inh | Mtb MenB inh | Polio RdRp inh | AID504770
O=C(CC(NC1CC1)C(=O)O)c1ccc(Cl)cc1 (stereo unspecified) | x | 35* | 104 | -0.65
COc1ccc(CCNC(=O)CSc2nnc(C)s2)cc1OC | -1 | -4 | 102 | 0.6
Cc1ccc(NC(=O)CSC(=N)N)cc1 | 12 | 1 | 102 | -1.6
CCOC(=O)c1ccc(NC(=S)NC(C)c2ccc3c(c2)OCCO3)cc1 (stereo unspecified) | -1 | -23 | 54* | 0.6
CCC(C)n1c(=O)[nH][nH]c1=S (stereo unspecified) | 51* | -8 | 103 | -0.4
O=C(O)CC1(O)c2ccccc2C(=O)N1Cc1ccccc1 (stereo unspecified) | x | -37 | 90* | 1.6
N=C(N)SCC(=O)Nc1ccccc1 | 4 | 23* | 100 | -0.4
CCN(CC)C(=O)c1sc(NC(=O)C(C)Sc2nc(-c3ccccc3)cc(C(F)(F)F)n2)c(C(=O)OC)c1C (stereo unspecified) | x | x | 84* | x
C=CCN1C(=O)CSC1=Nc1ccc(S(=O)(=O)Nc2nccc(C)n2)cc1 | x | -30 | 99 | -0.3
COC(=O)Cn1c(C(=O)OC)cc2c1ccn2C | 24 | 33* | 103 | 1.1
O=C(Nc1ccccc1)N1CCCCC1 | -9 | 2 | 101 | -0.85
CCOc1cc(S(=O)(=O)NCCc2ccc(OC)c(OC)c2)c(OCC)cc1-n1cnnn1 | -18 | 44* | 103 | 1.9
Cc1ccc(S(=O)(=O)N2CCN(Cn3nc(Nc4ccccc4F)sc3=S)CC2)cc1 | 94* | 4 | 102 | -0.55
COC(=O)CC1SC(=O)NC1=Nc1ccc(C)cc1 (stereo unspecified) | x | x | x | 0.55
O=C(NCc1ccccc1Cl)c1nsc2ccccc12 | 4 | x | x | 0.05
Cc1ccc(C(=O)CSC#N)o1 | x | -52 | 99 | -3.1*
